Measured values reported in PubChem BioAssay (Tox21).
Records with an inconclusive call do not appear. The source made the active and inactive calls. Unless noted, calls follow the shape of the dose curve; as a rule, active = well fitted curve in the direction sought with a large enough effect in the repeat runs; inconclusive = weak or mixed curves; inactive = no such curve, though single readings can be large; an effect the other way counts as inactive or inconclusive. Positions of bridges follow the written chain, without caps; N, C: chain ends. Non-standard residues stand in square brackets, D forms with d. Residues, ends and D or L forms follow the SMILES beside them. hArg = N=C(N)NCCCC[C@H](N)C(=O)O; Mpa = O=C(O)CCS

Columns and labels:
[1] = qHTS assay to identify small molecule agonists of the peroxisome proliferator-activated receptor delta (PPARd) signaling pathway - cell viability counter screen (AID 743211); also: % is scaled to controls: 0 for no effect and ±100 for the full control effect; nearly all actives have a fitted effect of over 55% in size
Procedure, shortened: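 Read-out: CellTiter-Glo luminescence, 30 min RT, measured in the same wells as the beta-lactamase reporter. Cells: GeneBLAzer PPAR delta UAS-bla HEK293H, 3000 cells/well, compound exposure 17 h at 37C.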

[2] = target: Peroxisome proliferator-activated receptor delta (Homo sapiens) (UniProt Q03181); test: qHTS assay to identify small molecule agonists of the peroxisome proliferator-activated receptor delta (PPARd) signaling pathway (AID 743212; calls by dose curve; also: % is scaled to controls: 0 for no effect and ±100 for the full control effect)
Chain of Peroxisome proliferator-activated receptor delta (Homo sapiens) (Q03181 whole entry, looked up): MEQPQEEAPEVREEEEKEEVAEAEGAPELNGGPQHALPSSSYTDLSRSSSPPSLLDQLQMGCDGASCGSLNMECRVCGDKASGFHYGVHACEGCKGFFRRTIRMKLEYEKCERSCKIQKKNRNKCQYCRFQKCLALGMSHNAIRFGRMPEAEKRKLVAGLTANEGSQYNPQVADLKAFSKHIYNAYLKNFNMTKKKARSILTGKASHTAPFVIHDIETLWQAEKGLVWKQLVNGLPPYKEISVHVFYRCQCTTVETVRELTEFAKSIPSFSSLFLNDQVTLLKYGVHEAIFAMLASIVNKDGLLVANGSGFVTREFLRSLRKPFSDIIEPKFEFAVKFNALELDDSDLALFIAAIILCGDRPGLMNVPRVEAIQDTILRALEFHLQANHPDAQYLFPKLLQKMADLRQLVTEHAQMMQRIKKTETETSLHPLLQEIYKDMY
Procedure, shortened: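 A PPARd-bla HEK293H line with beta-lactamase under an Upstream Activator Sequence is treated with compounds at 37 C. Substrate loading for 2 h at room temperature precedes the fluorescence measurement.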

[3] = qHTS assay to identify small molecule antagonists of the peroxisome proliferator-activated receptor delta (PPARd) signaling pathway - cell viability counter screen (AID 743213); also: % is scaled to controls: 0 for no effect and ±100 for the full control effect; nearly all actives have a fitted effect of over 50% in size
Procedure, shortened: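 HEK293H PPARd UAS-bla cells, 5 h pre-incubation, compound + L165041 300 nM final, 17 h 37 C; B/G FRET substrate 2 h RT; then CellTiter-Glo 30 min RT, luminescence.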

[4] = target: Bile acid receptor (Homo sapiens) (UniProt Q96RI1); test: qHTS assay to identify small molecule antagonists of the farnesoid-X-receptor (FXR) signaling pathway (AID 743217; active = well fitted inhibition curve with a large enough effect in the signal ratio in the repeat runs, not every such curve was filed as active; the % refers to the signal ratio; also: % is scaled to controls: 0 for no effect and ±100 for the full control effect)
Chain of Bile acid receptor (Homo sapiens) (Q96RI1 whole entry, looked up): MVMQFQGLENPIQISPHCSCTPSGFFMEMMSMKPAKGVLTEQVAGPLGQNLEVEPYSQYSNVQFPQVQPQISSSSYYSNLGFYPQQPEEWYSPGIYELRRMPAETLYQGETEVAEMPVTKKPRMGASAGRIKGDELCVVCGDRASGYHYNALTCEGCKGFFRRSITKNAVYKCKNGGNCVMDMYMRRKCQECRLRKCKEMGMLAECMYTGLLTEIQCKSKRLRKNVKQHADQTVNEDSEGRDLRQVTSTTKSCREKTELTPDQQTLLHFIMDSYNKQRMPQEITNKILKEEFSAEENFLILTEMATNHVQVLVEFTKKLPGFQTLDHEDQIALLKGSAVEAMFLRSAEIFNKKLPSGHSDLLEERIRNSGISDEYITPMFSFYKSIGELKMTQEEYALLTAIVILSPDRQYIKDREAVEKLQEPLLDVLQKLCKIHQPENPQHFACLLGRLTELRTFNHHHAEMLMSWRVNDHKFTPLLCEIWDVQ
Procedure, shortened: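 GeneBLAzer FXR-UAS-bla HEK 293T, CDCA-stimulated (50 uM final). Compound treatment 16 h, 37 °C. Detection: beta-lactamase cleavage of B/G FRET substrate, fluorescence.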

[5] = qHTS assay to identify small molecule agonists of the farnesoid-X-receptor (FXR) signaling pathway - cell viability counter screen (AID 743218); also: % is scaled to controls: 0 for no effect and ±100 for the full control effect; nearly all actives have a fitted effect of over 45% in size
Procedure, shortened: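 Parallel cytotoxicity test: compound-treated (16 h, 37 C) HEK 293T FXR-bla reporter cells were lysed with CellTiter-Glo and luminescence recorded.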

[6] = target: Bile acid receptor (Homo sapiens) (UniProt Q96RI1); test: qHTS assay to identify small molecule agonists of the farnesoid-X-receptor (FXR) signaling pathway (AID 743220; active = well fitted activation curve with a large enough effect in the signal ratio in the repeat runs, not every such curve was filed as active; the % refers to the signal ratio; also: % is scaled to controls: 0 for no effect and ±100 for the full control effect)
Procedure, shortened: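 Beta-lactamase reporter under UAS control in GeneBLAzer FXR HEK 293T cells (5000/well) measured with LiveBLAzer FRET substrate after 2 h at room temperature. Compound exposure lasted 16 h at 37C.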

[7] = target: Vitamin D3 receptor (Homo sapiens) (UniProt P11473); test: qHTS assay to identify small molecule agonists of the vitamin D receptor (VDR) signaling pathway (AID 743222; calls by dose curve; also: % is scaled to controls: 0 for no effect and ±100 for the full control effect)
Chain of Vitamin D3 receptor (Homo sapiens) (P11473 whole entry, looked up): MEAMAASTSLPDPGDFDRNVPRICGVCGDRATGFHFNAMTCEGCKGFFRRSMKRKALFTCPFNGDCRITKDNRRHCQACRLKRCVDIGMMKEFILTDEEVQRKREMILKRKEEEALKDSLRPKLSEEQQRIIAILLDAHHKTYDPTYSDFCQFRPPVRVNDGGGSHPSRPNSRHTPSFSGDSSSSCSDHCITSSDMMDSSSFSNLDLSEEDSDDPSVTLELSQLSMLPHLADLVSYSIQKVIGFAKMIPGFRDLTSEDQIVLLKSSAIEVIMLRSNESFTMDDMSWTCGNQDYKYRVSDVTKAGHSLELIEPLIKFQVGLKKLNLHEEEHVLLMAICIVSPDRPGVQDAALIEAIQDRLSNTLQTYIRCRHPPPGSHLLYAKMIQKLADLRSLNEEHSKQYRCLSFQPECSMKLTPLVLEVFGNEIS
Procedure, shortened: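 In VDR-bla cells, compound-induced beta-lactamase expression is quantified by FRET substrate fluorescence. Treatment lasts 16 h at 37C; substrate develops 2 h at room temperature.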

[8] = target: Vitamin D3 receptor (Homo sapiens) (UniProt P11473); test: qHTS assay to identify small molecule antagonists of the vitamin D receptor (VDR) signaling pathway (AID 743223; active = well fitted inhibition curve with a large enough effect in the signal ratio in the repeat runs, not every such curve was filed as active; the % refers to the signal ratio; also: % is scaled to controls: 0 for no effect and ±100 for the full control effect)
Procedure, shortened: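 Beta-lactamase reporter read-out: FRET substrate fluorescence after 2 h at room temperature, following 16 h exposure of VDR-bla cells to test compound plus 3 nM (final) 1alpha,25-dihydroxyvitamin D3 agonist at 37C.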

[9] = qHTS assay to identify small molecule agonists of the vitamin D receptor (VDR) signaling pathway - cell viability counter screen (AID 743224); also: series mostly up to about 63 µM; % is scaled to controls: 0 for no effect and ±100 for the full control effect; nearly all actives have a fitted effect of over 50% in size
Procedure, shortened: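 Plated VDR-bla cells (4 h, 37C) received compound, incubated 16 h, then LiveBLAzer substrate 2 h RT; CellTiter-Glo added afterwards, luminescence read at 30 min.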

[10] = qHTS assay to identify small molecule antagonists of the vitamin D receptor (VDR) signaling pathway - cell viability counter screen (AID 743225); also: % is scaled to controls: 0 for no effect and ±100 for the full control effect; nearly all actives have a fitted effect of over 50% in size
Procedure, shortened: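 Viability counter screen run in the same wells as the beta-lactamase reporter assay: HEK 293T VDR-UAS-bla cells, 16 h compound exposure at 37C with 3 nM (final) 1-alpha,25-dihydroxyvitamin D3. CellTiter-Glo luminescence, 30 min, room temperature.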

[11] = qHTS assay to identify small molecule agonists of the NFkB signaling pathway (AID 1159509; active = well fitted curve in the direction sought with a large enough effect in the signal ratio in the repeat runs, not every such curve was filed as active; the % refers to the signal ratio)
Procedure, shortened: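 ME-180 NFkB-bla, 2,000 cells/well, overnight plating; cpd pinned in DMSO, 5 h 37 C; B/G FRET substrate 1.5 h RT; ex 405, em 460/530 nm.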

[12] = qHTS assay to identify small molecule agonists of the NFkB signaling pathway - cell viability counter screen (AID 1159515; calls by dose curve; also: series mostly up to about 61 µM; % is scaled to controls: 0 for no effect and ±100 for the full control effect; nearly all actives have a fitted effect of over 55% in size)
Procedure, shortened: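 Using the same wells as the NFkB reporter read, ME-180 NFkB-bla cells given compounds for 5 hr were assessed for viability via CellTiter-Glo, with luminescence taken after a 30 min room-temperature incubation.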

[13] = qHTS assay to identify small molecule agonists of the endoplasmic reticulum stress response signaling pathway (AID 1159516; active = well fitted activation curve with a large enough effect in the signal ratio in the repeat runs, not every such curve was filed as active; the % refers to the signal ratio; also: % is scaled to controls: 0 for no effect and ±100 for the full control effect)
Procedure, shortened: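 An ESRE-bla HeLa cell assay: compounds were pin-transferred from DMSO onto overnight-plated cells and left 5 hr at 37 C. Substrate was then loaded for 2 hr at room temperature before reading fluorescence at 460 nm and 530 nm.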

[14] = qHTS assay to identify small molecule agonists of the endoplasmic reticulum stress response signaling pathway - cell viability counter screen (AID 1159517; calls by dose curve;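 also: HeLa cells carrying an ER stress response element beta-lactamase reporter; series mostly up to about 61 µM; % is scaled to controls: 0 for no effect and ±100 for the full control effect; nearly all actives have a fitted effect of over 50% in size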)
Procedure, shortened: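 CellTiter-Glo was added to wells already read for beta-lactamase FRET, and luminescence was recorded 30 min later. Cells: ESRE-bla HeLa, 1,500 per well, compound exposure 5 hr at 37 C.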

[15] = qHTS assay to identify small molecule antagonists of the retinoid-related orphan receptor gamma (ROR-gamma) signaling pathway - cell viability counter screen (AID 1159520)
Procedure, shortened: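 Tet-on ROR gamma CHO cells (1,000/well) were plated 4 hr, given compounds in DMSO for 2 hr at 37 C, then induced with 1 uM final doxycycline for 16 hr. Viability was read as ATP by CellTiter-Glo luminescence after 30 min.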

[16] = target: Nuclear receptor ROR-gamma (Homo sapiens) (UniProt P51449); test: qHTS assay to identify small molecule antagonists of the retinoid-related orphan receptor gamma (ROR-gamma) signaling pathway (AID 1159521)
Procedure, shortened: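 Luminescence readout (ONE-Glo, 30 min RT) after 16 h doxycycline induction; loss of signal scored as antagonism. CHO cells with TET-inducible RORγ and RORE-LUC reporter; compounds added 2 h before 1 uM final doxycycline.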

[17] = qHTS assay to identify small molecule agonists of the AP-1 signaling pathway - cell viability counter screen (AID 1159525; calls by dose curve; also: nearly all actives have a fitted effect of over 55% in size)
Procedure, shortened: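 ME-180 AP-1-bla, 2500 cells/well, Opti-MEM + 0.5% dialyzed FBS; overnight 37 °C; cpd 15-pt titration, 5 h 37 °C; CellTiter-Glo 30 min RT; luminescence read; normalised to TOAB and DMSO controls.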

[18] = qHTS assay to identify small molecule agonists of the AP-1 signaling pathway (AID 1159526; calls by dose curve; also: % is scaled to controls: 0 for no effect and ±100 for the full control effect)
[19] = qHTS assay to identify small molecule antagonists of the farnesoid-X-receptor (FXR) signaling pathway - cell viability counter screen (AID 743221; active = well fitted cell-killing curve with a large enough effect in the repeat runs, not every such curve was filed as active)
Procedure, shortened: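 HEK 293T FXR-bla cells, 5 h pre-incubation; compound + CDCA 50 uM final, 16 h, 37 C; beta-lactamase FRET read first, then CellTiter-Glo luminescence, 30 min RT.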

[20] = target: Peroxisome proliferator-activated receptor delta (Homo sapiens) (UniProt Q03181); test: qHTS assay to identify small molecule antagonists of the peroxisome proliferator-activated receptor delta (PPARd) signaling pathway (AID 743215; active = well fitted inhibition curve with a large enough effect in the signal ratio in the repeat runs, not every such curve was filed as active; the % refers to the signal ratio)
Procedure, shortened: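 HEK293H UAS-bla, PPARd; agonist L165041 300 nM final with cpd in DMSO; 37 C 17 h; FRET substrate, RT 2 h; fluorescence intensity.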

NC(=O)[C@@H]1CSSCCC(=O)N[C@@H](CCCCN=C(N)N)C(=O)NCC(=O)N[C@@H](CC(=O)O)C(=O)N[C@@H](Cc2c[nH]c3ccccc23)C(=O)N2CCC[C@H]2C(=O)N1 ([Mpa][hArg]GDWPC-NH2; disulfide 1-7)
inactive: outcome [1] | outcome [2] | outcome [3] | outcome [4] | outcome [5] | outcome [6] | outcome [7] | outcome [8] | outcome [9] | outcome [10] | outcome [11] | outcome [12] | outcome [13] | outcome [14] | outcome [15] | outcome [16] | outcome [17] | outcome [18]

Cc1c(C(=O)c2c[nH]n(C)c2=O)ccc(S(C)(=O)=O)c1C1=NOCC1
inactive: outcome [1] | outcome [2] | outcome [3] | outcome [5] | outcome [19] | outcome [7] | outcome [9] | outcome [10] | outcome [11] | outcome [12] | outcome [13] | outcome [14] | outcome [15] | outcome [16] | outcome [17] | outcome [18]

CCO[Si](CC)(OCC)OCC
inactive: outcome [1] | outcome [2] | outcome [3] | outcome [20] | outcome [19] | outcome [7] | outcome [9] | outcome [10] | outcome [11] | outcome [12] | outcome [13] | outcome [14] | outcome [15] | outcome [16] | outcome [17] | outcome [18]

CC1(C)CC(OC(=O)CCCCCCCCC(=O)OC2CC(C)(C)NC(C)(C)C2)CC(C)(C)N1
inactive: outcome [1] | outcome [2] | outcome [3] | outcome [5] | outcome [19] | outcome [7] | outcome [8] | outcome [9] | outcome [10] | outcome [11] | outcome [12] | outcome [13] | outcome [14] | activity, negative = cytotoxicity [15] 1.22% [at 19 µM] | activity change, negative = inhibition [16] 5.06% [at 19 µM] | viability change, negative = cytotoxic [17] -4.65% [at 15.8 µM] | activation [18] 13.3% [at 15.8 µM]

CNCCS(=O)(=O)O
inactive: outcome [1] | outcome [2] | outcome [3] | outcome [20] | outcome [19] | outcome [7] | outcome [10] | outcome [11] | outcome [12] | outcome [13] | outcome [14] | outcome [15] | outcome [16] | outcome [17] | outcome [18]

CC(Oc1cc(Cl)ccc1Cl)C(=O)O (centres undefined)
inactive: outcome [1] | outcome [3] | outcome [20] | outcome [5] | outcome [9] | outcome [10] | outcome [11] | outcome [12] | outcome [13] | outcome [14] | outcome [15] | outcome [16] | outcome [17] | outcome [18]

OCCN1CCOCC1
inactive: outcome [1] | outcome [2] | outcome [3] | outcome [20] | outcome [19] | outcome [9] | outcome [10] | outcome [11] | outcome [12] | outcome [13] | outcome [14] | outcome [15] | outcome [16] | outcome [17] | outcome [18]

CCCCCCCCCCCCCCCCCC#N
inactive: outcome [1] | outcome [2] | outcome [3] | outcome [5] | outcome [9] | outcome [10] | outcome [11] | outcome [12] | outcome [13] | outcome [14] | outcome [15] | outcome [16] | outcome [17] | outcome [18]

CCOc1ccccc1OCC1CNCCO1 (centres undefined)
inactive: outcome [1] | outcome [2] | outcome [3] | outcome [5] | outcome [19] | outcome [7] | outcome [8] | outcome [9] | outcome [10] | outcome [11] | outcome [12] | outcome [13] | outcome [14] | outcome [15] | outcome [16] | outcome [17] | outcome [18]

CCOC(=O)CC1(C)OCC(C)O1 (centres undefined)
inactive: outcome [1] | outcome [2] | outcome [3] | outcome [20] | outcome [5] | outcome [10] | outcome [11] | outcome [12] | outcome [13] | outcome [14] | outcome [15] | outcome [16] | outcome [17] | outcome [18]

CC(C)C1OCCN1CCOC(=O)NCCCCCCNC(=O)OCCN1CCOC1C(C)C (centres undefined)
inactive: outcome [1] | outcome [2] | outcome [3] | outcome [20] | outcome [5] | outcome [9] | outcome [10] | outcome [11] | outcome [12] | outcome [13] | outcome [14] | outcome [15] | outcome [16] | outcome [17] | outcome [18]

CC1(C)O[C@H]2CC(=O)OC[C@]23[C@H]2CC[C@@]4(C)[C@H](c5ccoc5)OC(=O)[C@H]5O[C@]54[C@]2(C)C(=O)C[C@@H]13
inactive: outcome [1] | outcome [2] | outcome [3] | outcome [20] | outcome [5] | outcome [7] | outcome [8] | outcome [9] | outcome [10] | outcome [11] | outcome [12] | outcome [13] | outcome [14] | outcome [15] | outcome [16] | outcome [17] | outcome [18]

N[C@@H](CSCCCO)C(=O)O
inactive: outcome [1] | outcome [3] | outcome [20] | outcome [5] | outcome [7] | outcome [8] | outcome [9] | outcome [10] | outcome [11] | outcome [12] | outcome [13] | outcome [14] | activity, negative = cytotoxicity [15] 0.802% [at 19 µM] | activity change, negative = inhibition [16] 25% [at 19 µM] | viability change, negative = cytotoxic [17] 8.07% [at 15.8 µM] | activation [18] 5.26% [at 15.8 µM]

CCCCCCC1(C)CCC(=O)O1 (centres undefined)
inactive: outcome [1] | outcome [2] | outcome [5] | outcome [19] | outcome [7] | outcome [8] | outcome [10] | outcome [11] | outcome [12] | outcome [13] | outcome [14] | outcome [15] | outcome [16] | outcome [17] | outcome [18]
